BoNT-F LC inh = BoNT/F light chain protease inhibitors, primary screen, biochemical, flow cytometry, MLPCN library | Botulinum neurotoxin type F light chain protease (Clostridium botulinum) | inhibition, % at 10 µM | Multiplex microsphere protease cleavage assay | hit rate 0.22% among 360,000; in the data active = inhibition above about 35%, passing the limit was not always enough; inconclusive = no clear call, values can overlap the other calls; note: plate controls were buffer without enzyme for full effect and enzyme alone for no effect
BoNT-A LC inh2 = BoNT/A light chain protease inhibitors, primary screen, biochemical, flow cytometry, MLPCN library. Botulinum neurotoxin type A light chain protease (Clostridium botulinum A str. ATCC 3502). multiplex microsphere protease substrate cleavage. inhibition, % at 10 µM. hit rate 0.17% among 360,000; note: plate controls were buffer without enzyme for full effect and enzyme alone for no effect
Anthrax LF inh2 = Bacillus anthracis LF protease inhibitors, primary screen, biochemical, multiplex microsphere, MLPCN library. AID 588501, 2011. multiplex microsphere protease cleavage assay. Lethal factor (Bacillus anthracis), P15917. hit rate 0.12% among 360,000. inhibition, % at 10 µM; note: plate controls were buffer without enzyme for full effect and enzyme alone for no effect
Target sequence (P15917 whole entry, looked up): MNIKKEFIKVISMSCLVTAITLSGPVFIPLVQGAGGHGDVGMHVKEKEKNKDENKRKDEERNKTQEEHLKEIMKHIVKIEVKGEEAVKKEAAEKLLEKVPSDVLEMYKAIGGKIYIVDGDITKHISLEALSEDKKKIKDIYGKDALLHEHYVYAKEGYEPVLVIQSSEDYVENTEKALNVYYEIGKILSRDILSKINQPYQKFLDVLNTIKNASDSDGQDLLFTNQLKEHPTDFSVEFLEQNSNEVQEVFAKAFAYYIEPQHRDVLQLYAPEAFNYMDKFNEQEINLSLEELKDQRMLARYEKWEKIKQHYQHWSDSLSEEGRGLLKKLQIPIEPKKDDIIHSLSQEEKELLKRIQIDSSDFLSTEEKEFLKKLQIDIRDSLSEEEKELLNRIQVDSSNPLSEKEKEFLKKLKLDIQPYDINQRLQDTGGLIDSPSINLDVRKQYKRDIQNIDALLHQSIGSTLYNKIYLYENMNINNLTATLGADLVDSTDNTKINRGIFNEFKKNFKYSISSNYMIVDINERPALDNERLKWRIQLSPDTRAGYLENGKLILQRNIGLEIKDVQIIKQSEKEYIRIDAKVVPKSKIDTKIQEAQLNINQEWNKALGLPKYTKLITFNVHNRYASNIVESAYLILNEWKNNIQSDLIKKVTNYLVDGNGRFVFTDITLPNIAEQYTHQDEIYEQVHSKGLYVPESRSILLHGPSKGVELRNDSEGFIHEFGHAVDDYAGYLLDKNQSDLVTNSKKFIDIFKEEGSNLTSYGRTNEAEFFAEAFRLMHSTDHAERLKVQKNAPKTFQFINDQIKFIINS
Autofluor counter = counter-screen for toxin protease inhibitors: compound fluorescence; compound autofluorescence counterscreen, microsphere flow cytometry; active compounds read high; fluorescence intensity (concentration not given with the values); hit rate 3.1% among 360,000; AID 624483; in the data active = fluorescence intensity above about 16000; inconclusive = no clear call, values can overlap the other calls
* marks the source's active call; other numbers are inactive results; u = inconclusive. Only some compounds are listed: those with a hit (about 3.5% of all), similar ones and a draw of the others. Cut-off read from the data, not from the text of the source, unless noted: active = inhibition above about 30%; inconclusive = no clear call, values can overlap the other calls; inactive = below that.

SMILES	BoNT-F LC inh	BoNT-A LC inh2	Anthrax LF inh2	Autofluor counter
FC(F)(F)c1cccc(CON=C2CCN(c3ncc(C(F)(F)F)cc3Cl)CC2)c1	-1	0	1	19810*
S=c1[nH]c2ncccc2o1	2	0	1	22317*
CN(C)C(Cc1ccc(C#N)cc1)C(=O)c1ccccc1 (stereo not given)	-4	0	-2	8023
CC1CCN(C(=O)CSc2nc3ccccc3c(=O)n2Cc2ccc3c(c2)OCO3)CC1	2	2	-2	15459
CC(C)c1ccc(N(CCc2ccccn2)C(=O)C(C)(C)C)cc1	u	-3	1	4586
COCCNC(=O)C1(C)CCCN(C(=O)c2ccccc2)C1 (stereo not given)	-9	0	-8	3353
COc1ccc2c(c1)C(CC(C)=O)N(c1ccc(-c3cccs3)cc1)C(c1ccsc1)=C2 (stereo not given)	-9	8	-8	3905
CCc1cccc(NC(=O)CCc2nc(-c3cccs3)no2)c1	-9	0	-4	5753
Cc1cc(C)c(C(N)=O)c(NC(=O)Nc2ccccc2)n1	1	0	-4	22860*
Cc1nn(CC(=O)Nc2ccc(C(=O)N(C)C)cc2)c(=O)c2ccccc12	5	3	0	19106*
COc1cc(C(=O)NCCSc2ccc(Br)cc2)cc(OC)c1OC	-74	-16	-24	18300*
COc1ccc(C(=O)c2c(N)sc3c2CCN(C)C3)cc1	-51	34*	-7	4611
CC(=O)c1cc(NC(=O)c2cccc(C(F)(F)F)c2)c(=O)oc1C	2	0	3	4376
Cc1ccc(N2CN=c3s/c(=C\c4ccccn4)c(=O)n3C2)cc1	4	u	1	18880*
COc1ccccc1N1CCN(C(c2cc3ccc(C)cc3[nH]c2=O)c2nnnn2C2CCCC2)CC1 (stereo not given)	5	4	-8	14791
CCN(CC)CCCN=C(C)c1c(O)n(-c2ccccc2)c(=O)[nH]c1=O	0	u	-2	22362*
O=C1C2C(C(=O)N1c1ccncc1)C1C=CC2C12CC2 (stereo not given)	0	0	-2	3084
Cc1ccc(CNC(=O)C2CCCN(S(=O)(=O)c3ccc(F)cc3)C2)cc1 (stereo not given)	-2	0	-1	u
CCCCn1c(=NC(=O)c2ccc3c(c2)OCO3)c(C#N)cc2c(=O)n3cccc(C)c3nc21	38*	63*	49*	2551
C=CCSc1nc2c(N)ncnc2n1C1OC(CO)C(O)C1O (stereo not given)	-4	0	-6	3402
FC(F)(F)c1cccc(OCC2CNC(=S)O2)c1 (stereo not given)	-6	-2	7	3700
O=C(O)C(C(O)c1ccc([N+](=O)[O-])cc1)[n+]1ccccc1 (stereo not given)	-34	1	-6	3782
Cc1ccc(S(=O)(=O)Cc2ccc(C(=O)NCc3ccc4c(c3)OCO4)o2)cc1	2	u	-2	22168*
CC(NC(=O)OCc1ccccc1)C(=O)NCC1CCCO1 (stereo not given)	2	1	-1	22834*
COc1cc2cc(C(c3nnnn3C(C)(C)C)N3CCc4ccccc43)c(=O)[nH]c2cc1OC (stereo not given)	-18	0	-2	7713
SMILES	BoNT-F LC inh	BoNT-A LC inh2	Anthrax LF inh2	Autofluor counter
CCC(C)c1ccc2oc(-c3ccc(NC(=O)c4ncn[nH]4)cc3)nc2c1 (stereo not given)	-2	-1	2	20099*
CCn1c(SCC(=O)Nc2nc(C)cs2)nnc1-c1cccnc1	4	5	-9	17501*
Brc1c(CSc2nncn2-c2ccccc2)nc2ncccn12	-2	0	2	3344
Cc1cc(N2C(=O)[C@@H]3[C@H](C2=O)[C@@H]2C[C@H]3C(Br)C2Br)no1 (stereo not given in full)	u	-4	9	3435
CCOC(=O)/C(C(N)=NCCO)=C(/O)c1ccccc1	-1	-1	-4	17067*
CCCc1ccc(C(=O)N2CCN(c3ccccc3OCC)CC2)cc1	-8	-3	0	25022*
Cc1ccccc1N1CCN(c2ncnc3scc(-c4cccs4)c23)CC1	0	2	-10	21408*
Cc1ccc(O)c(-c2cc(C(F)(F)F)[nH]n2)c1	-9	u	-2	21889*
CCOC(=O)N1CCC(NC(=O)C2CCCN(c3nc4ccccc4o3)C2)CC1 (stereo not given)	-5	-3	2	25111*
CN1CCN(C(=O)c2cccc(COc3cc(Cl)ccc3Cl)c2)CC1	-2	-2	-1	22814*
CC(C)C(=O)Nc1cccc(C(=O)NCc2ccc(S(N)(=O)=O)cc2)c1	12	7	-16	18546*

Assay outcomes from PubChem.
